# About 83,000 compounds went through this panel and 20% of them were active in at least one assay; those are over-represented in the sample as a whole.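 Results are percent growth after 48 hours of single-concentration exposure. 100 means growth as in untreated cells, lower positive values show inhibition; negative values down to -100 show cell death.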 A number with no mark means an inactive call. The source made the active and inactive calls. How the source made its calls: active means growth percent below 10; inactive means the rest.
# Experiments:
# Test in all cases: NCI-60 one-dose screen, 48 h (100 = growth as untreated, 0 = no growth, -100 = all killed)
# Details in all cases: 10 µM unless noted
# [1] = test system: HCT-15 colon
# [2] = test system: HT29 colon
# [3] = test system: SNB-75 CNS
# [4] = test system: SNB-19 CNS
# [5] = test system: U251 CNS
# [6] = test system: PC-3 prostate
# [7] = test system: SK-MEL-5 melanoma
# [8] = test system: UACC-62 melanoma
# [9] = test system: LOX IMVI melanoma
# [10] = test system: SK-MEL-28 melanoma
SMILES,growth [1],growth [2],growth [3],growth [4],growth [5],growth [6],growth [7],growth [8],growth [9],growth [10] [%]
CCOC(=O)c1c(C)nc2c(c1N)CC(=O)N2Cc1ccc(OC)cc1,55.6%,38.4%,-5.39% (active),4.6% (active),4.05% (active),43%,53.7%,25.7%,75.9%,55
Cc1ccccc1Nc1cc(O)c2c(=O)cc(-c3ccccc3)oc2c1,17.6%,69.9%,-5.66% (active),32.6%,36.2%,40.6%,23.5%,43.4%,30.9%,51.1
CC1(C)CC[C@]23CC[C@]4(C)[C@H](CC[C@@H]5[C@@]6(C)C/C(=C/c7ccncc7)C(=O)C(C)(C)[C@@H]6CC[C@]54C)[C@H]2[C@H]1OC3,73.4%,43.9%,61.4%,83.4%,70%,51%,78.8%,90.5%,73.1%,76
C=C1CC[C@@H]2C(C)(C)[C@@H](O)CC[C@@]2(C)[C@@H]1COc1ccc2ccc(=O)oc2c1,66.7%,64.3%,83.8%,85.8%,75.8%,49.7%,61.7%,55.1%,82.8%,92.3
Cc1ccc2c(-c3nnc(N)s3)cc(=O)oc2c1C,96.9%,106%,92.6%,104%,99.7%,97.1%,101%,94.8%,101%,102
COc1ccccc1N(C(C)=O)C1=C(Cl)C(=O)c2ccccc2C1=O,4.27% (active),6.98% (active),24.8%,34%,8.36% (active),3.3% (active),-69.9% (active),-35.3% (active),4.88% (active),21.2
O=C(O)c1ccc(-c2ccc(/C=N/Nc3nc(Nc4ccccc4)nc(N4CCCCC4)n3)o2)cc1,55.3%,63.4%,65.7%,61%,43.2%,65.6%,71.5%,67.6%,68.6%,78.9
CC1=CC(c2ccco2)=C2C(N)=NNC2N1 (stereo not given),99.7%,104%,64%,92.9%,96.8%,101%,101%,89.3%,98.3%,96.5
Cc1ccc(-c2nc(SCc3nc4cc(Cl)c(Cl)cc4[nH]3)[nH]c(=O)c2C#N)cc1,104%,95.7%,87.2%,106%,98.7%,94%,104%,99.5%,102%,111
CCCn1nc(C(=O)N(C)Cc2ccccc2)c2c1CCC(N1CCc3ccccc31)C2 (stereo not given),96.3%,102%,100%,90.2%,96.9%,77.2%,99.7%,85.2%,100%,106
CN(CCC(=O)c1ccccc1)CCC(=O)c1ccccc1,103%,117%,90.4%,93.1%,98%,95.5%,96.4%,77.9%,75.6%,103
Cc1nc2c(c(=O)[nH]1)C(c1ccccc1)c1ccc3ccccc3c1O2 (stereo not given),23.4%,84.5%,13.1%,30.8%,26.1%,19.7%,36.8%,30.4%,35.2%,57.7
O=C1Nc2c(C(=O)O)cccc2/C1=N/c1n[nH]c(=S)s1,88.8%,105%,98.8%,95.1%,84.9%,84.2%,102%,49.6%,61.2%,107
Cc1ccc(CNc2c3ccccc3nc3ccccc23)cc1,15.6%,10.3%,41.7%,29.7%,26%,24.3%,30.1%,43.4%,11.8%,59.5
COc1ccc(CCN2C(=O)/C(=C/c3ccc(C4Oc5ccccc5C5CC(c6ccccc6)=NN54)cc3)SC2=S)cc1 (stereo not given),105%,105%,101%,94.2%,101%,98%,101%,97.5%,96.6%,117
O=C1/C(=C\c2ccccn2)c2ccccc2N1c1c(Cl)cccc1Cl,12.6%,10.8%,-28.2% (active),34.8%,-2.48% (active),31.4%,23.7%,24.9%,-89.2% (active),14.6

# — PubChem BioAssay (NCI)
